# GAA inhib – blocks human lysosomal alpha-glucosidase. P10253. AID 1466. 0.005% of 200,000 active. Potency, µM (titrated, usually from 76.9 µM), for inactives: at the highest dose activity change, negative = inhibition, actives largely listed as inhibitors. purified human GAA, 4-MU-alpha-glucoside fluorescence;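 also: potency is read from the fitted curve at half-maximal effect; plate controls were uninhibited enzyme wells for no effect and no-enzyme background for full effect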
#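 Fluorescence at Ex 365/Em 440 nm from 4-methylumbelliferone reported enzyme activity after 20 min at room temperature. Reactions used 4 nM enzyme and 400 uM substrate at pH 5.0; curves fitted with the Hill equation.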
# GAA spleen mod – inhibits or activates alpha-glucosidase in human spleen homogenate; AID 2112; human spleen homogenate, 4-MU-alpha-glucoside fluorescence; Potency, µM (series often up to 79.9 µM), for inactives: at the top dose activity change, negative = inhibition, most hits filed as inhibitors; P10253; 0.006% of 240,000 active;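 also: potency is read from the fitted curve at half-maximal effect; 0% = enzyme with vehicle and -100% = no enzyme basal signal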
#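 Human spleen homogenate (1 ug) with 4-methylumbelliferyl-alpha-D-glucopyranoside (1 mM final) in 50 mM citrate/phosphate pH 5.0, 0.01% Tween-20; 40 min at 37 C. Stopped at pH 10; 4-MU fluorescence Ex 365/Em 440 nm; AC50 by Hill fit.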
# GLA inh pH 4.5 – blocks human alpha-galactosidase A at pH 4.5; 230,000 tested, under 10 active; purified enzyme, 4-MU-alpha-Gal fluorescence, pH 4.5; P06280; activity change, negative = inhibition, % at 105 µM; AID 1467;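 also: 0% = full activity with enzyme and -100% = basal without enzyme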
# GAA glycogen mod – alters human alpha-glucosidase cleavage of glycogen. P10253. recombinant GAA, glycogen substrate, Amplex Red glucose oxidase fluorescence. Potency, µM (titrated, usually from 76.4 µM), for inactives: at the highest dose activity change, negative = inhibition, most hits filed as inhibitors. 0.38% of 300,000 active;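 also: potency is read from the fitted curve at half-maximal effect; 0% = full enzyme reaction and -100% = no-enzyme basal signal; the screen sought inhibitors and activators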
#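 Recombinant enzyme (4 nM final) with compounds titrated up to 77 uM and bovine liver glycogen (30 ug) in citrate pH 5.0, 0.01% Tween-20, 37 C 40 min. Released glucose detected by Amplex Red/glucose oxidase (Ex 573/Em 610); AC50 from Hill fits.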
# aGal spleen mod – inhibits or activates alpha-galactosidase in human spleen homogenate; P06280; human spleen homogenate, 4MU-alpha-Gal fluorescence, 40 min; Potency, µM (doses to about 80 µM), without a hit: at the highest dose activity change, negative = inhibition, usual class: inhibitors; 0.008% of 240,000 active;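 also: potency is read from the fitted curve at half-maximal effect; 0% = enzyme with vehicle and -100% = no enzyme basal signal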
# Target sequence (P06280 32-429 limits assumed): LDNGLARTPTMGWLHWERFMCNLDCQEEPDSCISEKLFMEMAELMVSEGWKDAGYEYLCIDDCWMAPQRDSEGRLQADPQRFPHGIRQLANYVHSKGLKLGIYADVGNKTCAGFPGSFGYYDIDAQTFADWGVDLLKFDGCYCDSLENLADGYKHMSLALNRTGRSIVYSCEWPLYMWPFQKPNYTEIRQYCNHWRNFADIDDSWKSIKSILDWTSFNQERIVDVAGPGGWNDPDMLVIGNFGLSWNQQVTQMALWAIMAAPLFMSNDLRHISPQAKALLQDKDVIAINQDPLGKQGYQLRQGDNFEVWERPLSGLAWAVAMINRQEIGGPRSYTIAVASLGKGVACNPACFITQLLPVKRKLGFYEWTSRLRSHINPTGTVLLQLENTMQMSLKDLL
#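 Human spleen homogenate (1 ug) was the enzyme source, with 4-methylumbelliferyl-alpha-D-galactopyranoside (1 mM final) in pH 5.0 citrate buffer with 0.01% Tween-20. Compounds were titrated; after 40 min at 37C, NaOH/glycine stop, 4-MU fluorescence read; AC50 from Hill fits.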
# Active calls of the source: *; ? = inconclusive; / = no result shown; [ ] = another dose, or the depositor's remark. Only some compounds are listed: those with a hit (about 0.4% of all), similar ones and a draw of the others. Calls follow the shape of the dose curve; as a rule, active = well fitted curve in the direction sought with a large enough effect; inconclusive = small, poorly fitted or top-dose-only effect, or another doubt; inactive = no such curve, though single readings can be large; an effect the other way counts as inactive or inconclusive.
SMILES,GAA inhib,GAA spleen mod,GLA inh pH 4.5,GAA glycogen mod,aGal spleen mod
O=C(Nc1ccc(COc2ccccc2)cc1)Oc1ccccc1N1CCOCC1,-7.7%,-0.2%,-3.4,3.98µM*,-0.3%
CCCCC/C=C\C/C=C\C/C=C\C/C=C\CCCC(=O)Nc1ccc(O)cc1C,/,2.9%,-7.4,/,?
O=c1cc(-c2ccc(O)c(O)c2)oc2c(C3O[C@H](CO)[C@@H](O)[C@H](O)[C@H]3O)c(O)cc(O)c12 (stereo partly drawn),?,-16.1%,-13.7,4.47µM*,-8.6%
O=C1CC(N(O)c2ccccc2)C(=O)N1Cc1ccccc1 (stereo not drawn),-6.2%,1.9%,4.8,31.6µM*,-0.1%
NC1CCCC[C@@H]1N (stereo partly drawn),/,9.8%,/,/,25.3%
CN1CC(C(=O)c2ccc(Cl)cc2)C(c2ccccc2F)C1 (stereo not drawn),5.8%,1.1%,1.8,2.8%,8.9%
CC1(C)[C@H](C(=O)O[C@H](C#N)c2cccc(Oc3ccccc3)c2)[C@@H]1C=C(Br)Br,/,-0.9%,/,/,6.6%
C[C@]12CC[C@@H]3c4ccc(O)c(O)c4CC[C@H]3[C@@H]1CC[C@@H]2O,-12.9%[15.4 µM],10.6%,-22.5,8.84µM*,10.9%
O=C1CC(=O)N(Cc2ccccc2)C(=S)N1,/,/,/,-11.9%,/
CCCCC/C=C\C/C=C\C/C=C\C/C=C\CCCC(=O)N(Cc1ccc(O)c(Cl)c1)Cc1ccc(O)c(Cl)c1,/,17.5%,-4.4,/,15.6%
O[C@@H]1[C@H](O)[C@H]2[C@@H](O)CCN2C[C@@H]1O,/,35.5µM*,-1.7,/,-1.5%
C[C@]12CC[C@H]3[C@@H](CCC4=CC(=O)CC[C@@H]43)[C@@H]1CC[C@@H]2O,/,-1.9%,-4.4,/,-8.3%
COC(=O)[C@]1(C)CC[C@@]2(C)CC[C@@]3(C)C4=CC=C5C(=CC(=O)C(O)=C5C)[C@@]4(C)CC[C@@]3(C)C2C1 (stereo partly drawn),/,7.7%,-9.1,/,4.1%
O=c1[nH]c(=O)n(Cc2ccco2)c(O)c1/C=N/N1CCCCCC1,-1.8%,6.4%,6.6,-52.4%,7.6%
CCCCC/C=C\C/C=C\C/C=C\C/C=C\CCCC(=O)Nc1ccc(O)cc1,?,0.1%,-8.2,31.6µM*,-4.4%
CC(=O)[O-].CC(=O)[O-].O.O.O.[Pb+2],/,-8.4%,/,/,-10.5%
CCCC/C=C/[C@@H](NP(=O)(c1ccccc1)c1ccccc1)c1ccccc1OC,/,-1.1%,-16.9,/,7.6%
[CH3][Hg][Cl],/,8.4%,/,/,-2.8%
Oc1ccc(CC2CC3CCN2CC3)cc1O (stereo not drawn),1.4%,-1.7%,-5.1,3.52µM*,-0.7%
O=C1C2CCN(CC2)C1Cc1ccccc1O (stereo not drawn),-4.5%,-3.1%,2.2,8.3%,4.3%
CN(C(=O)Cc1ccc(Cl)c(Cl)c1)C(CN1CCCC1)c1cccc(N=C=S)c1 (stereo not drawn),/,2.8%,/,/,-1.1%
CCN(CC)C(=O)C(C)Oc1cccc2ccccc12 (stereo not drawn),/,-0.3%,/,/,-0.1%
CNC(=O)Oc1cccc2ccccc12,/,-2.6%,1.0,35.5µM*,-0.2%
CCOc1cc(/C=C2/NC(=O)N(CC(=O)Nc3cccc(C)c3)C2=O)ccc1O,-4.2%,-6.6%,1.7,22.4µM*,-1.8%
C[C@]12CC[C@@H]3c4cc(O)c(O)cc4CC[C@H]3[C@@H]1CC[C@@H]2O,-34.3%[15.4 µM],7.0%,-11.3,3.14µM*,4.3%
SMILES,GAA inhib,GAA spleen mod,GLA inh pH 4.5,GAA glycogen mod,aGal spleen mod
C=C(Cl)CCl,/,3.2%,/,/,1.9%
CNc1ccc2oc(C[C@@H]3OC4(CC[C@@H]3C)O[C@H]([C@@H](C)C(=O)c3ccc[nH]3)[C@H](C)C[C@H]4C)nc2c1C(=O)O (stereo partly drawn),/,-14.8%,/,/,12.9%
CC12CCCCC1N(O)CN2O (stereo not drawn),-0.6%,2.2%,5.4,17.8µM*,4.8%
N#Cc1c(/N=C/c2c(O)n(Cc3ccco3)c(=O)[nH]c2=O)sc2c1CCCC2,11.0%,-5.1%,-3.6,14µM*,-18.2%
CCCC/C(C)=C/[C@@H](NP(=O)(c1ccccc1)c1ccccc1)c1ccccc1,?,1.6%,-0.7,1.26µM*,6.9%
Cc1cc2c(s1)Nc1ccccc1N=C2N1CCN(C)CC1,-0.3%[15.4 µM],-2.9%,0.1,5.62µM*,-6.2%
CN1C(=O)C(Cc2ccc3c(c2)OCO3)C(=O)N(C)C1=O,-4.0%,-5.1%,-2.0,39.8µM*,3.0%
O=C1C=CC(=O)C(Cl)=C1,/,-11.6%,-0.3,/,4.2%
Cc1cc(/C=C2\C(=O)NC(=O)N(c3ccc(F)cc3)C2=O)c(C)n1-c1ccc(C(=O)O)cc1,28.2µM*,0.4%,-19.5,?,12.7%
O=C1CC(NC(=O)C(F)(F)F)=NN1c1ccccc1,3.5%,-12.2%,-10.8,17.8µM*,-0.4%
ON1C2CCCCC2N(O)C1c1ccccc1F (stereo not drawn),1.4%,-3.5%,5.9,8.84µM*,-19.7%
